# Assay results taken from the supplement of paper PMC11732987, “Enantioselective OTUD7B fragment discovery through chemoproteomics screening and high-throughput optimisation” (Communications Chemistry, 2025).
# Values without a mark were called inactive.
# Experiments:
# Test in all cases: log2 ratio of Biotin-Ahx-Ub-VS probe labelling (fragment/DMSO); higher = less target engagement (more negative = stronger competition), active = hit call of the paper (q ≤ 0.05, log2 ratio ≤ -1)
# Conditions in all cases: compound concentration: 200 uM; treatment time: 3 h
# USP19 = biological target: T1, USP19 (UniProt O94966)
# T1 sequence (whole entry): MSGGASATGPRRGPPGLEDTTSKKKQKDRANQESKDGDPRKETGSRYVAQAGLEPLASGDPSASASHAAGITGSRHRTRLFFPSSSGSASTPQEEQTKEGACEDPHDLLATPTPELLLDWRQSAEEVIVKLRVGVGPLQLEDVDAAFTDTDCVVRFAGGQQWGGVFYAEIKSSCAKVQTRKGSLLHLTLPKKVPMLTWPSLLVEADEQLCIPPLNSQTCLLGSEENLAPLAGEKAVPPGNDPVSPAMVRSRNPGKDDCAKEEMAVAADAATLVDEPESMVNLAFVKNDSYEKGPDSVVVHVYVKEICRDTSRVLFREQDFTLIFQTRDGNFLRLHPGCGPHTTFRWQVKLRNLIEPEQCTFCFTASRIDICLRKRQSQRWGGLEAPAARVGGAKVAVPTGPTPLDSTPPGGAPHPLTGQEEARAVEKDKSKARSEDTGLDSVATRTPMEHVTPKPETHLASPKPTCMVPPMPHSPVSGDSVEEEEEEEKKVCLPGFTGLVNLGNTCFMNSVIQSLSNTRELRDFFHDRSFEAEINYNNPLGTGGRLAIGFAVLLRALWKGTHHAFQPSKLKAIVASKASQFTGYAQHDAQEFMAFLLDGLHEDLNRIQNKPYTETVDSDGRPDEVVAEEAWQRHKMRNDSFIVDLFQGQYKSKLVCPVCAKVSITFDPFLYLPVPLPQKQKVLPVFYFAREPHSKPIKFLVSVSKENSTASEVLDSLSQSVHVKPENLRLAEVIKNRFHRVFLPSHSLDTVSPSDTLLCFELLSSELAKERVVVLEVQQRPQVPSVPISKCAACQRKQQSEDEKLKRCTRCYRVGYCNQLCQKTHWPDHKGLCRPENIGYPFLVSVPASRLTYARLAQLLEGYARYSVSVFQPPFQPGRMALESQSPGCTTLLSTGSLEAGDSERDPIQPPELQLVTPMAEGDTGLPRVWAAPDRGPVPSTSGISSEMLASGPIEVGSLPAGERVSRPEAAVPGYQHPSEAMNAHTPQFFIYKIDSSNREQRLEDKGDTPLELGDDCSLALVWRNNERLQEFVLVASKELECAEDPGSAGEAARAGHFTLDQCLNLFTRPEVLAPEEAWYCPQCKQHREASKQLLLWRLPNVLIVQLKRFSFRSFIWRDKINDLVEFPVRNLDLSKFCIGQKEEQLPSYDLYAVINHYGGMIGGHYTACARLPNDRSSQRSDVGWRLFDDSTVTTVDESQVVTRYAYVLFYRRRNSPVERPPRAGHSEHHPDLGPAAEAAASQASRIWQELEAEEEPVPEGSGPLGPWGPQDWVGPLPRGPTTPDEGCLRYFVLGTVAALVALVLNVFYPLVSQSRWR
# Method in brief: (§1)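 HEK293T lysate in Tris/CHAPS/IGEPAL buffer with protease inhibitors (495 µg per sample) was given fragment at 200 µM or vehicle for 3 h, in triplicate. It then received Biotin-Ahx-Ub-VS at 0.5 µM final for 1 h. Labelled DUBs were NeutrAvidin-enriched, digested with LysC and trypsin, and run by diaPASEF LC-MS/MS. Values are average log2 fragment/vehicle ratios by unpaired t-test on global-median-normalised Spectronaut quantities of proteins with ≥2 unique peptides.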
# USP22 = biological target: T2, USP22 (UniProt Q9UPT9)
# T2 sequence (whole entry): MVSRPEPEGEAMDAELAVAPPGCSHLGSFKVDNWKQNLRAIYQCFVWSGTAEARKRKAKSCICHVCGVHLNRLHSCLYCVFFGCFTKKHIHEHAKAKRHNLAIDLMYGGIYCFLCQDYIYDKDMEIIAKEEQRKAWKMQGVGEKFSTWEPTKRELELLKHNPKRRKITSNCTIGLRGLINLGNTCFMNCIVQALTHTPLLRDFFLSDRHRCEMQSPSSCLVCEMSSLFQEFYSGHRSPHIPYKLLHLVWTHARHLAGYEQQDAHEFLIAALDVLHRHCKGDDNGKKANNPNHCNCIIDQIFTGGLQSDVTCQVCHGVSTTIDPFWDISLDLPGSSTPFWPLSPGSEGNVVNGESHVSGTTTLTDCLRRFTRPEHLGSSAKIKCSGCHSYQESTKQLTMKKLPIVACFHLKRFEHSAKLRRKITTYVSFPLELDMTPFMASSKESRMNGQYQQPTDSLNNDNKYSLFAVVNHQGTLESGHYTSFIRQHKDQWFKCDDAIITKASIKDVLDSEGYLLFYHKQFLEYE
# Method in brief: as §1
# USP24 = USP24 (UniProt Q9UPU5)
# Chain of USP24 (Q9UPU5 whole entry): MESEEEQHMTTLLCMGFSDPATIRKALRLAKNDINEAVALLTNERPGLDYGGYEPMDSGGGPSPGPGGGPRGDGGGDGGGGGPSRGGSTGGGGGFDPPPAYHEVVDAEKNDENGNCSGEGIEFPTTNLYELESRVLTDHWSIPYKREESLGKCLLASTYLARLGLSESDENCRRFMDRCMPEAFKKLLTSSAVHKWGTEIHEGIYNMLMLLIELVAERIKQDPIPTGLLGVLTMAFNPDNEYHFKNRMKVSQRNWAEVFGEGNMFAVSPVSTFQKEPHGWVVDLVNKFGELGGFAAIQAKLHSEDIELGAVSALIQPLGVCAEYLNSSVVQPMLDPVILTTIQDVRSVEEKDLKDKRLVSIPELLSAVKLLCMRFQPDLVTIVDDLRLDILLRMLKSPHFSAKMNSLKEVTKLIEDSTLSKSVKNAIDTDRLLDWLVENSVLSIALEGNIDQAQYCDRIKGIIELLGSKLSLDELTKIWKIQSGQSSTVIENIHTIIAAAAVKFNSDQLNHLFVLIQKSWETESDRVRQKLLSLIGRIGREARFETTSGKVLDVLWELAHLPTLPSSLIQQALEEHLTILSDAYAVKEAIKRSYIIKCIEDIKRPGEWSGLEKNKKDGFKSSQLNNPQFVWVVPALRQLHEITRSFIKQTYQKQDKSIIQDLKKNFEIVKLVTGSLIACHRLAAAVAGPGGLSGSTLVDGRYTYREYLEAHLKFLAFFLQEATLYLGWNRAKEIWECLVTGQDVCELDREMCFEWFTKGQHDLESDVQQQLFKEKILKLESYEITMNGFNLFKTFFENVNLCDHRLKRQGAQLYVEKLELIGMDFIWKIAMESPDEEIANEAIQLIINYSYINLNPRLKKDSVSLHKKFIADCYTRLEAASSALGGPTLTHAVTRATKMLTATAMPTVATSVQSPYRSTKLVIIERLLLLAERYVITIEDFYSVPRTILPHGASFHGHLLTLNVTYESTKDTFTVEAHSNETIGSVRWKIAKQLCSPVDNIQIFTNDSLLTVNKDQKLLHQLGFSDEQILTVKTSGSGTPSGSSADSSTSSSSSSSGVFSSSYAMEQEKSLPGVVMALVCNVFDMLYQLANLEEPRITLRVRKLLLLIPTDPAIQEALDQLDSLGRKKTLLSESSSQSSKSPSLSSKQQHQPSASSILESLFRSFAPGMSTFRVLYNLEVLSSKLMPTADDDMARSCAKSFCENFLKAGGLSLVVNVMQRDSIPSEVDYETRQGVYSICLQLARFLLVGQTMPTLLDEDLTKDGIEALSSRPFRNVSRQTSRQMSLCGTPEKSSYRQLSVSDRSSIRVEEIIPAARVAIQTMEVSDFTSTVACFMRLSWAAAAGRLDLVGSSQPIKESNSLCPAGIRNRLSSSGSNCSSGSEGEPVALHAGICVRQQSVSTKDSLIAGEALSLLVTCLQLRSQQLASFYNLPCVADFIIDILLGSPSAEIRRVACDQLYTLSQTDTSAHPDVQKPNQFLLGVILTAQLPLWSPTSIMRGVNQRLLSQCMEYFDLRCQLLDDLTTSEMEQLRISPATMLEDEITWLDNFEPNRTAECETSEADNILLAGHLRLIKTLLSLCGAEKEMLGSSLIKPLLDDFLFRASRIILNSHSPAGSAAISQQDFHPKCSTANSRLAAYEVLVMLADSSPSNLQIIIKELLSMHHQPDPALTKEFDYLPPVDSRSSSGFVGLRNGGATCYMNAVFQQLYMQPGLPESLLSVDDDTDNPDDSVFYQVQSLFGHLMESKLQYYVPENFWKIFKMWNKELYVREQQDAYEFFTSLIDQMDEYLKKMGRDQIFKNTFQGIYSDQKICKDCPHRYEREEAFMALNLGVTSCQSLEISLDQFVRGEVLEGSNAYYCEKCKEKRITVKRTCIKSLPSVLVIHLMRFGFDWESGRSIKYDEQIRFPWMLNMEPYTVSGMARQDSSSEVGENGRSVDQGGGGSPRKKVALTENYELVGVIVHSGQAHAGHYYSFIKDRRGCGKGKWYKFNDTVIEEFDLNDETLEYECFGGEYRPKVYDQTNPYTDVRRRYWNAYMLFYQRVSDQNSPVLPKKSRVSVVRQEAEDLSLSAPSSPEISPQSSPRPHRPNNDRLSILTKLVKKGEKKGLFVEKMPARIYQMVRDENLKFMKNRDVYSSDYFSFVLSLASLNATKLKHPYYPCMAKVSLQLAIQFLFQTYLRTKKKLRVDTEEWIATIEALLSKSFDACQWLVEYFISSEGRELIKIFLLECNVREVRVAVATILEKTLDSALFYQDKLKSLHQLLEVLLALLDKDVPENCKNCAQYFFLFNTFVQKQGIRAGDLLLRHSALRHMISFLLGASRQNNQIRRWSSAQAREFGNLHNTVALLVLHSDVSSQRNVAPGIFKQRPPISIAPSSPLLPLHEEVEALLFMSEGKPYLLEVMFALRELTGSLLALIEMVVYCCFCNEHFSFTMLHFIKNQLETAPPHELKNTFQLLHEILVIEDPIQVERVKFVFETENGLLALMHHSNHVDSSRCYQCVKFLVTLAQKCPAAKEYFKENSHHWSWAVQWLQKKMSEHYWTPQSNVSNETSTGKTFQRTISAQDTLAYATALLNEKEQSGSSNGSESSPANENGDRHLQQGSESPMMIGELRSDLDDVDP
# Method in brief: as §1
# USP25 = biological target: T3, USP25 (UniProt Q9UHP3)
# T3 sequence (whole entry): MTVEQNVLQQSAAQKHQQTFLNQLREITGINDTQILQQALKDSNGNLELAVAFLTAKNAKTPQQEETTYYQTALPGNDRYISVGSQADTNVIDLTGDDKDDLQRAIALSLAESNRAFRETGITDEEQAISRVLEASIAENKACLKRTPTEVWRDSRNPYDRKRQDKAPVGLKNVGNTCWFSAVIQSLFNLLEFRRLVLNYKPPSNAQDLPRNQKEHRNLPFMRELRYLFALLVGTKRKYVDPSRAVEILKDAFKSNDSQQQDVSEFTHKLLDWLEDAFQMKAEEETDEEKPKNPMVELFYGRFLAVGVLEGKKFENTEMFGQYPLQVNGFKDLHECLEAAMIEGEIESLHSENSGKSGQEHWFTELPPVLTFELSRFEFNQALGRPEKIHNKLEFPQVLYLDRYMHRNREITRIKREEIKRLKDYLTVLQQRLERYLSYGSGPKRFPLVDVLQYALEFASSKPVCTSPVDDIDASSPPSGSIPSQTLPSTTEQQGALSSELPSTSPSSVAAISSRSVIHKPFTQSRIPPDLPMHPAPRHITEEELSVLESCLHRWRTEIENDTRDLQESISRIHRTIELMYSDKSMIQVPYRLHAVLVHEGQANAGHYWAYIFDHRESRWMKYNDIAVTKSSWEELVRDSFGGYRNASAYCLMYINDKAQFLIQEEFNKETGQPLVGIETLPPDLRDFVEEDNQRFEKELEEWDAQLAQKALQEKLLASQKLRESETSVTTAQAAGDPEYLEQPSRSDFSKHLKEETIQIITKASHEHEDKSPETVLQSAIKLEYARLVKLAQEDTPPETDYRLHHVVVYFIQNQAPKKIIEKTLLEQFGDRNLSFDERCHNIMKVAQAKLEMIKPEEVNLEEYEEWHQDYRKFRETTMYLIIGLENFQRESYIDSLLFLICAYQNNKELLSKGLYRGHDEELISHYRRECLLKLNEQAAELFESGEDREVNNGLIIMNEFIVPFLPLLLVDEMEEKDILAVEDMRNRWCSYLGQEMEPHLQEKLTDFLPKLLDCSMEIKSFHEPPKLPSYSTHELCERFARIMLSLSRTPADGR
# Method in brief: as §1
# USP28 = biological target: T4, USP28 (UniProt Q96RU2)
# T4 sequence (whole entry): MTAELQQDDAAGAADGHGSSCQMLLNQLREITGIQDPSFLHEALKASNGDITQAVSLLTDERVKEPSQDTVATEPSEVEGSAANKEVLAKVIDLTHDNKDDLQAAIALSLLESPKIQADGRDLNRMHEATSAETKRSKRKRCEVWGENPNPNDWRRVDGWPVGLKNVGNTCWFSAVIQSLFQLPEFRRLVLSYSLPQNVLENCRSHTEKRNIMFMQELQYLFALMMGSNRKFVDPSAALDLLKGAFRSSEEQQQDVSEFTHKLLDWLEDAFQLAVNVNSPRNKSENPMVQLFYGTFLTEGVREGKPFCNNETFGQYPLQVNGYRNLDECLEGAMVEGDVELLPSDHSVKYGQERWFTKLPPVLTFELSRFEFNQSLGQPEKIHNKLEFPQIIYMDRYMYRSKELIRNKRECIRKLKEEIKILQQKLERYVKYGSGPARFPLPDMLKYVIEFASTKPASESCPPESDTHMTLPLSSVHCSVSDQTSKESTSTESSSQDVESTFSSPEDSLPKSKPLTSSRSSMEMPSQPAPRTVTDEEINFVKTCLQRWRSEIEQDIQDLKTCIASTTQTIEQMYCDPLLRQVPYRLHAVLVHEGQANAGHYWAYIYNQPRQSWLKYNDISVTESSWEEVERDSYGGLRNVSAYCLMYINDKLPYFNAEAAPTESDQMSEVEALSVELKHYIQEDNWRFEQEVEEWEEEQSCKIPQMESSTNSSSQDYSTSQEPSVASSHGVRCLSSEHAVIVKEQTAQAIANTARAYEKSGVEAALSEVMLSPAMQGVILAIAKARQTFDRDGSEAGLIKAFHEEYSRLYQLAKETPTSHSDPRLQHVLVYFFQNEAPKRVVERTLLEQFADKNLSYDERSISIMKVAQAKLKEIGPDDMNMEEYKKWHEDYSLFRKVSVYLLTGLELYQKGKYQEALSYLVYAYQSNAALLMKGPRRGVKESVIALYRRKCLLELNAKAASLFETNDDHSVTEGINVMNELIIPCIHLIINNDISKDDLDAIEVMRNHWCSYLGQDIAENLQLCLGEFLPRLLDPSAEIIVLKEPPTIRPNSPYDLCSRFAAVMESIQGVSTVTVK
# Method in brief: as §1
compound,measurement,setting,value
CS(=O)(=O)c1ccc(NC(=O)CCl)cc1,log2 ratio of Biotin-Ahx-Ub-VS probe labelling,USP19,-0.223
same,log2 ratio of Biotin-Ahx-Ub-VS probe labelling,USP22,0.107
same,log2 ratio of Biotin-Ahx-Ub-VS probe labelling,USP24,-0.247
same,log2 ratio of Biotin-Ahx-Ub-VS probe labelling,USP25,-1.74 (active)
same,log2 ratio of Biotin-Ahx-Ub-VS probe labelling,USP28,-1.38 (active)
